Screening data as filed in PubChem BioAssay.
Compounds with a hit are over-represented: about 0.93% of the library has one in this group of screens.
TAR Tat displ: TAR RNA-Tat peptide displacers, HIV-1, primary screen, biochemical, FRET, FAM/TAMRA-labeled Tat. AID 1259389, 2018. z-score (no concentration beside the values). hit rate 0.6% among 100,000. HIV-1 TAR RNA, Tat peptide displacement FRET; stronger effect = higher value; active = z-score of 3 or more in at least 2 runs
CDC25B-CDK2 inh: primary biochemical HTRF screen for blockers of M-phase inducer phosphatase 2 binding to CDK2/cyclin A. P30305+P24941. HTRF CDC25B-CDK2/CyclinA binding, anti-His/anti-Flag; stronger effect = higher value. z-score (test concentration not listed). hit rate 0.72% among 94,000. AID 1259370, 2018; in the data active = z-score above about 3.2
* marks the source's active call; other numbers are inactive results; nt = no result given.

SMILES	TAR Tat displ	CDC25B-CDK2 inh
CC(=O)Nc1nc(C)c(-c2csc(Nc3ccc(Cl)cc3)n2)s1	-0.3	-0.18
CN1CCc2nc(NC(=O)c3sc4ccccc4c3Cl)sc2C1	0.33	nt
Cc1ccc(/C=C/c2nn3c(-c4ccco4)nnc3s2)cc1C	17*	3.9
C(=C\c1ccc2c(c1)OCO2)/C1=NN(c2ccccc2)C(c2ccc3c(c2)OCO3)C1 (configuration not stated)	0.32	16*
Clc1ccccc1CN1CCc2nc(Nc3ccc4c(c3)OCCO4)ncc2C1	1.7	nt
Cc1cc(C(=O)C(=O)Nc2nnc(-c3ccco3)s2)c(C)n1-c1ccc(Cl)cc1	19*	-1.3
O=S(=O)(c1ccccc1)N1CCN(Cc2ccc3c(c2)OCO3)CC1	1.2	-0.65
CCOC(=O)C(C)Oc1cc2oc(=O)c3c(c2cc1Cl)CCCC3 (configuration not stated)	nt	-0.59
c1ccc2c(-c3ccncc3)c[nH]c2c1	0.71	nt
CCc1ccc(N2CSC3=C(C#N)C(c4cccc(F)c4)CC(=O)N3C2)cc1 (configuration not stated)	0.58	5.2*
Cc1cc2c(NC(=O)Nc3ccc(C(C)(C)C)cc3)cccc2nn1	nt	-2
O=C(CSc1ccsc1[N+](=O)[O-])NC1CCCC1	-0.7	-0.96
COc1cc2ncnc(NNC(=O)c3cccs3)c2cc1OC	nt	-0.77
O=C(NCCCN1CCOCC1)c1ccc(NC2=NC3CS(=O)(=O)CC3S2)cc1 (configuration not stated)	1.6	nt
COC(=O)CC(=O)NC(C)c1c(-n2cccc2)sc2c1CCCC2 (configuration not stated)	1.4	-1.3
COCCNC(=O)Nc1ccc2nc(NS(C)(=O)=O)sc2c1	0.39	nt
CC(=O)N1N=C(c2cccc(Br)c2)OC1c1ccc(Oc2ccc([N+](=O)[O-])cn2)cc1 (configuration not stated)	1.7	nt
COc1ccc(C(=O)CSc2nnc(-c3ccco3)c(-c3ccco3)n2)cc1	20*	-1.2
COc1ccc2[nH]c(=O)cc(C(=O)O)c2c1	13*	0.85
O=C1c2ccccc2C(=O)c2c1ccc(C(=O)O)c2[N+](=O)[O-]	nt	-0.12
Cc1nc(-c2ccc(C)c(S(=O)(=O)NCCC3=CCCCC3)c2)cs1	0.72	nt
Fc1ccc(NCc2ccncc2)cc1	1.1	15*
CC(C)Cn1cc(NC(=O)Nc2cc(F)ccc2F)c2ccccc2c1=O	1.1	nt
N#CC1=C2SCN(Cc3ccco3)CN2C(=O)CC1c1ccc(F)cc1 (configuration not stated)	-1.5	6*
C[C@@H]1O[C@@H](O[C@H]2[C@H](Oc3cc(O)c4c(c3)O[C@H](c3ccc(O)cc3)CC4=O)O[C@H](CO)[C@@H](O)[C@@H]2O)[C@H](O)[C@H](O)[C@H]1O	0.91	nt
SMILES	TAR Tat displ	CDC25B-CDK2 inh
CCOc1ccc(-c2noc(CSc3nnc(C)n3-c3ccc(F)cc3)n2)cc1	1.5	-1.6
Oc1ccc(-c2nc(-c3cccs3)c(-c3cccs3)[nH]2)cc1	-0.61	19*
N#Cc1cc2c(=O)n3ccccc3nc2n(-c2ccc(Br)cc2)c1=O	-1.5	-1.9
O=C(CSc1nc(-c2ccccc2)nc2cc(=O)[nH]n12)NCCc1nc2ccccc2[nH]1	0.87	nt
COC(=O)c1sc2ccc(N)cc2c1OC	-2.8	5.4*
Cc1cc(O)c(C=O)c2c1C(=O)Oc1c(C)c(O)c3c(c1O2)C(O)OC3=O (configuration not stated)	4*	nt
C(=C\c1nn2c(-c3ccncc3)nnc2s1)/c1ccco1	26*	-1
COc1ccc(-c2nc3sc(C)nn3c2NC2CCCCC2)cc1	-0.72	nt
CCOC(=O)c1noc2ncnc(Nc3ccc(F)cc3)c12	0.95	nt
CC(CC(=O)NCc1ccco1)CC1=NS(=O)(=O)c2ccccc2N1 (configuration not stated)	9.5*	nt
COc1cc(-c2oc3cc(O)cc(O)c3c(=O)c2O)ccc1O	1.8	nt
Cc1ccccc1C1CC(=O)N2CN(c3ccccc3F)CSC2=C1C#N (configuration not stated)	-1.2	5.1*
COc1cc(OC)c(NC(c2ccc(F)cc2)c2nnc(-c3ccccc3)o2)cc1Cl (configuration not stated)	0.31	-0.03
C#CCn1c2ccccc2c2nc3ccccc3nc21	0.07	nt
O=C(Nc1ccc2c(c1)C(=O)c1ccccc1C2=O)c1ccccc1	nt	-0.85
